Compounds without any hit were thinned out: in the full panel of roughly 83,000, 20% have a hit.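 The endpoint reported here, percent growth, reads 100 for growth as untreated, 0 for no net growth and -100 for all cells dead.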 Calls of active or inactive are those of the source. Rule for the calls: active = growth percent below 10; inactive = the rest.
Assays:
Assay in all cases: NCI-60 one-dose screen, 48 h (100 = growth as untreated, 0 = no growth, -100 = all killed)
Details in all cases: 10 µM unless noted
SR leukemia = test system: SR leukemia
RPMI-8226 leukemia = test system: RPMI-8226 leukemia
OVCAR-8 ovarian = test system: OVCAR-8 ovarian
OVCAR-5 ovarian = test system: OVCAR-5 ovarian
OVCAR-4 ovarian = test system: OVCAR-4 ovarian
SK-OV-3 ovarian = test system: SK-OV-3 ovarian
IGROV1 ovarian = test system: IGROV1 ovarian
OVCAR-3 ovarian = test system: OVCAR-3 ovarian
HS 578T breast = test system: HS 578T breast
NCI/ADR-RES ovarian = test system: NCI/ADR-RES ovarian
T-47D breast = test system: T-47D breast
BT-549 breast = test system: BT-549 breast
MDA-MB-435 melanoma = test system: MDA-MB-435 melanoma
SW-620 colon = test system: SW-620 colon
MCF7 breast = test system: MCF7 breast
HCT-116 colon = test system: HCT-116 colon
HCC-2998 colon = test system: HCC-2998 colon
KM12 colon = test system: KM12 colon

Measured: growth

CC(=C(c1ccc(OCCN2CCCC2)cc1)c1ccc(OCCN2CCCC2)cc1)c1ccc(Cl)cc1
active: SR leukemia -45.8% | RPMI-8226 leukemia -54.8% | OVCAR-8 ovarian -6.74% | OVCAR-5 ovarian -16% | OVCAR-4 ovarian -11.2% | IGROV1 ovarian -50.7% | OVCAR-3 ovarian -20.8% | HS 578T breast -31.2% | NCI/ADR-RES ovarian -12% | T-47D breast -64.7% | MDA-MB-435 melanoma -89.7% | SW-620 colon -73.3% | MCF7 breast -75% | HCT-116 colon -93.6% | HCC-2998 colon -57.1% | KM12 colon -22.9%
inactive: SK-OV-3 ovarian 85.8% | BT-549 breast 55.8%

Cc1ccc2c(n1)C(=O)C(Cl)=C(Nc1ccc(C(F)(F)F)cc1)C2=O
inactive: SR leukemia 10.5% | OVCAR-8 ovarian 39.3% | OVCAR-5 ovarian 110% | SK-OV-3 ovarian 82.2% | HS 578T breast 94.1% | NCI/ADR-RES ovarian 87.6% | BT-549 breast 130% | MDA-MB-435 melanoma 95.8% | HCC-2998 colon 97.9% | KM12 colon 98.2%
active: RPMI-8226 leukemia -8.81% | OVCAR-4 ovarian -96.4% | IGROV1 ovarian -58.2% | OVCAR-3 ovarian -48.6% | T-47D breast -25.5% | SW-620 colon -10.5% | MCF7 breast -56.1% | HCT-116 colon 1.42%

Oc1[nH]c2ccc(Cl)cc2c1N=Nc1nc(N=Nc2c(O)[nH]c3ccc(Cl)cc23)nc(N2CCOCC2)n1
active: HS 578T breast -7.82% | BT-549 breast -6.36%
inactive: SR leukemia 29.2% | RPMI-8226 leukemia 36.4% | OVCAR-8 ovarian 50.1% | OVCAR-5 ovarian 95.1% | OVCAR-4 ovarian 78.7% | SK-OV-3 ovarian 55.5% | IGROV1 ovarian 55% | OVCAR-3 ovarian 52.7% | NCI/ADR-RES ovarian 98.1% | T-47D breast 29.3% | MDA-MB-435 melanoma 63.5% | SW-620 colon 74.3% | MCF7 breast 43.1% | HCT-116 colon 45.4% | HCC-2998 colon 75.5% | KM12 colon 81.2%

CNCCN(C)c1ccc(Nc2cc(NC3CC3)n3ncc(C#N)c3n2)cc1NC(C)=O
inactive: RPMI-8226 leukemia 12.2% | OVCAR-8 ovarian 21.7% | NCI/ADR-RES ovarian 45.5% | HCC-2998 colon 10.2%
active: SR leukemia 6.13% | OVCAR-5 ovarian 7.68% | OVCAR-4 ovarian 2.94% | SK-OV-3 ovarian -13.6% | IGROV1 ovarian -18.3% | OVCAR-3 ovarian -16.9% | HS 578T breast -19% | T-47D breast -16.2% | BT-549 breast -54.7% | MDA-MB-435 melanoma 6.93% | SW-620 colon -2.54% | MCF7 breast -0.902% | HCT-116 colon -5.45% | KM12 colon 8.46%

CC1(C)C=Cc2cc(/C(N)=N/C(N)=N/c3nc4ccccc4s3)ccc2O1
active: SR leukemia 6.81%
inactive: RPMI-8226 leukemia 80.2% | OVCAR-8 ovarian 76.5% | OVCAR-5 ovarian 95.9% | OVCAR-4 ovarian 82.7% | SK-OV-3 ovarian 124% | IGROV1 ovarian 52.5% | OVCAR-3 ovarian 103% | HS 578T breast 101% | NCI/ADR-RES ovarian 81.7% | T-47D breast 77.6% | BT-549 breast 86.1% | MDA-MB-435 melanoma 99.3% | SW-620 colon 102% | MCF7 breast 67.2% | HCT-116 colon 59.2% | HCC-2998 colon 109% | KM12 colon 61.5%

Cn1cc(-c2cc3ncnc(Nc4ccc(CC(=O)Nc5nc(C(C)(C)C)cs5)cc4)c3s2)cn1
active: T-47D breast 3.67%
inactive: SR leukemia 36.2% | RPMI-8226 leukemia 38.8% | OVCAR-8 ovarian 38.1% | OVCAR-5 ovarian 84.3% | OVCAR-4 ovarian 28.2% | SK-OV-3 ovarian 26.2% | IGROV1 ovarian 12% | OVCAR-3 ovarian 62.3% | HS 578T breast 47.3% | NCI/ADR-RES ovarian 101% | BT-549 breast 61.3% | MDA-MB-435 melanoma 54.6% | SW-620 colon 53.8% | MCF7 breast 41.8% | HCT-116 colon 39% | HCC-2998 colon 74.6% | KM12 colon 13.2%

O=C(Nc1ccccc1)Nc1nc2ccc([N+](=O)[O-])cc2[nH]1
inactive: SR leukemia 70.4% | RPMI-8226 leukemia 46.1% | OVCAR-8 ovarian 66.9% | OVCAR-5 ovarian 75.2% | OVCAR-4 ovarian 23.5% | SK-OV-3 ovarian 73.4% | IGROV1 ovarian 45.9% | OVCAR-3 ovarian 38.3% | HS 578T breast 75.5% | NCI/ADR-RES ovarian 69.1% | T-47D breast 14.7% | BT-549 breast 77.8% | MDA-MB-435 melanoma 55.3% | SW-620 colon 56% | MCF7 breast 53.7% | HCT-116 colon 39.4% | HCC-2998 colon 60.4% | KM12 colon 45.2%

CCCCCC[n+]1ccc(SCC(=O)n2ccc3ccccc32)c2ccccc21
inactive: SR leukemia 56.6% | RPMI-8226 leukemia 49.6% | OVCAR-8 ovarian 92.1% | OVCAR-5 ovarian 98.4% | OVCAR-4 ovarian 58.6% | SK-OV-3 ovarian 89.9% | IGROV1 ovarian 74.1% | OVCAR-3 ovarian 84.7% | HS 578T breast 97.6% | NCI/ADR-RES ovarian 103% | T-47D breast 59.1% | BT-549 breast 73.2% | MDA-MB-435 melanoma 101% | SW-620 colon 92.1% | MCF7 breast 75.6% | HCT-116 colon 73.2% | HCC-2998 colon 92.8% | KM12 colon 84.3%

Cn1cc(-c2nc(N)nnc2-c2c[nH]c3ccc(Br)cc23)c2cc(F)ccc21
inactive: SR leukemia 50% | RPMI-8226 leukemia 80.2% | OVCAR-8 ovarian 96.8% | OVCAR-5 ovarian 110% | OVCAR-4 ovarian 94.5% | SK-OV-3 ovarian 118% | IGROV1 ovarian 73% | OVCAR-3 ovarian 99.6% | HS 578T breast 96.4% | NCI/ADR-RES ovarian 89.8% | T-47D breast 74.8% | BT-549 breast 96.9% | MDA-MB-435 melanoma 50.5% | SW-620 colon 95.1% | MCF7 breast 47.4% | HCT-116 colon 100% | HCC-2998 colon 122% | KM12 colon 74.7%

CNC(=O)c1cc(-c2ccc(NC(=S)Nc3cccc(C(F)(F)F)c3)cc2)nc2cccnc12
inactive: SR leukemia 80.8% | RPMI-8226 leukemia 95.2% | OVCAR-8 ovarian 93.9% | OVCAR-5 ovarian 102% | OVCAR-4 ovarian 96.6% | SK-OV-3 ovarian 105% | IGROV1 ovarian 103% | OVCAR-3 ovarian 109% | HS 578T breast 105% | NCI/ADR-RES ovarian 95.3% | T-47D breast 102% | BT-549 breast 104% | MDA-MB-435 melanoma 95.9% | SW-620 colon 96.8% | MCF7 breast 80.3% | HCT-116 colon 103% | HCC-2998 colon 116% | KM12 colon 98.8%

NC1=NC2(CCCC2)N(c2ccc(S(=O)(=O)Nc3nccs3)cc2)C(N)=N1
inactive: SR leukemia 98.2% | RPMI-8226 leukemia 94.1% | OVCAR-8 ovarian 105% | OVCAR-5 ovarian 101% | OVCAR-4 ovarian 110% | SK-OV-3 ovarian 114% | IGROV1 ovarian 103% | OVCAR-3 ovarian 116% | HS 578T breast 109% | NCI/ADR-RES ovarian 100% | T-47D breast 103% | BT-549 breast 102% | MDA-MB-435 melanoma 107% | SW-620 colon 105% | MCF7 breast 97.6% | HCT-116 colon 109% | HCC-2998 colon 109% | KM12 colon 101%

O=C(CCCCCCNC(=O)C(O)(O)C(F)(F)F)Nc1ccc(-c2ccccc2)cc1
active: SR leukemia 2.65% | OVCAR-8 ovarian 6.81% | OVCAR-5 ovarian 9.32% | SK-OV-3 ovarian -22.6% | OVCAR-3 ovarian -16.6% | NCI/ADR-RES ovarian 7.74% | MDA-MB-435 melanoma 7.66% | SW-620 colon 2.53% | MCF7 breast 9.59% | HCT-116 colon 4.14% | HCC-2998 colon -0.948% | KM12 colon 8.38%
inactive: RPMI-8226 leukemia 15.1% | OVCAR-4 ovarian 36.6% | IGROV1 ovarian 14.3% | HS 578T breast 33.8% | T-47D breast 11.5% | BT-549 breast 14.8%

CCOc1cccc(/C(N)=N/C(N)=N/c2nc3ccccc3s2)c1
inactive: RPMI-8226 leukemia 77.3% | OVCAR-8 ovarian 68.8% | OVCAR-5 ovarian 98.8% | OVCAR-4 ovarian 95.1% | SK-OV-3 ovarian 132% | IGROV1 ovarian 56% | OVCAR-3 ovarian 104% | HS 578T breast 96.3% | NCI/ADR-RES ovarian 49.7% | T-47D breast 73.1% | BT-549 breast 102% | MDA-MB-435 melanoma 99.9% | SW-620 colon 102% | MCF7 breast 72.6% | HCT-116 colon 72.3% | HCC-2998 colon 111% | KM12 colon 46.4%
active: SR leukemia 6.28%

COc1ccc2sc(NC(=O)CCCCCCNC(=O)C(O)(O)C(F)(F)F)nc2c1
inactive: SR leukemia 12.5% | RPMI-8226 leukemia 14.6% | OVCAR-4 ovarian 27.7% | HS 578T breast 19.1%
active: OVCAR-8 ovarian 2.54% | OVCAR-5 ovarian -0.588% | SK-OV-3 ovarian -26.6% | IGROV1 ovarian 0.233% | OVCAR-3 ovarian -23.9% | NCI/ADR-RES ovarian 5.2% | T-47D breast 8.02% | BT-549 breast 7.95% | MDA-MB-435 melanoma 1.37% | SW-620 colon 5.18% | MCF7 breast 9.01% | HCT-116 colon 0.844% | HCC-2998 colon -45.9% | KM12 colon -15.1%

Cc1[nH]c(C(=O)Nc2ccccc2OCc2cccc(C(=O)NC3CCCNC3)c2)c(Cl)c1Cl (stereo unspecified)
inactive: SK-OV-3 ovarian 108% | HS 578T breast 93% | BT-549 breast 98.8%
active: SR leukemia -30.5% | RPMI-8226 leukemia -19.1% | OVCAR-8 ovarian -44.3% | OVCAR-5 ovarian -87.8% | OVCAR-4 ovarian -73.4% | IGROV1 ovarian -71.3% | OVCAR-3 ovarian -85.7% | NCI/ADR-RES ovarian -2.67% | T-47D breast -9.08% | MDA-MB-435 melanoma -80.2% | SW-620 colon -68.8% | MCF7 breast -77.8% | HCT-116 colon -67% | HCC-2998 colon -90% | KM12 colon -78.4%

COc1cc(C(=O)c2cc(C(C)=O)c3ccc(C)cn23)cc(OC)c1OC
active: MDA-MB-435 melanoma -12.7%
inactive: SR leukemia 26.9% | RPMI-8226 leukemia 54.6% | OVCAR-8 ovarian 50.6% | OVCAR-5 ovarian 59.5% | OVCAR-4 ovarian 79.7% | SK-OV-3 ovarian 77.4% | IGROV1 ovarian 41.9% | OVCAR-3 ovarian 28% | HS 578T breast 59% | NCI/ADR-RES ovarian 18.4% | T-47D breast 37.9% | BT-549 breast 53.1% | SW-620 colon 32.4% | MCF7 breast 14.8% | HCT-116 colon 18.4% | HCC-2998 colon 61.6% | KM12 colon 28.6%

COc1ccccc1Cn1cc(C#N)c(N)c1C(=O)c1ccc(Br)cc1
inactive: SR leukemia 112% | RPMI-8226 leukemia 93.7% | OVCAR-8 ovarian 98.3% | OVCAR-5 ovarian 104% | OVCAR-4 ovarian 73.8% | SK-OV-3 ovarian 107% | IGROV1 ovarian 91.6% | OVCAR-3 ovarian 104% | HS 578T breast 94.4% | NCI/ADR-RES ovarian 93.6% | T-47D breast 74.1% | BT-549 breast 103% | MDA-MB-435 melanoma 94.4% | SW-620 colon 100% | MCF7 breast 91.5% | HCT-116 colon 93.9% | HCC-2998 colon 103% | KM12 colon 96.5%

Source: PubChem BioAssay (NCI)
